These compounds were tested on AKT3. Conditions: concentration: 1 μM, replicates: in singlicate; n = 1.
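Further: KINOMEscan kinase panel screen.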

Compound | %Inh [%]
N#Cc1ccc(-c2cc(-c3c[nH]nc3-c3ccccn3)ccn2)cc1 [GW693028] | 0
O=C(Nc1n[nH]c2cc(-c3cccc(F)c3)ccc12)C1CC1 [SB-735464] | 19
COc1cc2c(cc1OC[C@@H](O)CO)ncc1c3ccc(C#N)cc3[nH]c21 | 0
CCCCCc1nc2c(N)ncnc2n1CCCCC [SKF-97255] | 0
Cc1cccc(Cn2ccn3c(=O)cc(N4CCOCC4)nc23)c1 [GSK2297542] | 0
CCn1cnc2c(N)ncnc21 [GW345098] | 0
Cn1ccc2ncnc(Oc3ccc(NC(=O)Nc4ccncc4)c(Cl)c3)c21 | 0
Cn1cc(-c2ccc3c(c2)CCN3C(=O)Cc2ccccc2Cl)c2c(N)ncnc21 [GSK2608885] | 0
Cl.Nc1ncnc2occ(-c3ccc(NC(=O)Nc4cc(C(F)(F)F)ccc4F)cc3)c12 [SB-707548] | 0
Cc1ccc(C(=O)NCC(N)=O)cc1-n1c(C)cc(OCc2ccc(F)cc2F)c(Br)c1=O | 0
NCC(NC(=O)c1cc(-c2cn[nH]c2)c(-c2ccnc3[nH]ccc23)s1)c1ccccc1.O=C(O)C(F)(F)F.O=C(O)C(F)(F)F (stereo not shown) [GSK1325775] | 83
CN(C(=O)c1ccc(-c2cc(-c3c[nH]nc3-c3ccccn3)ccn2)cc1)C1CCOCC1 [GW810083] | 0
Cc1nnc(-c2ccc(C)c(-c3ccc(C(=O)Nc4ccc(NS(C)(=O)=O)cc4)cc3)c2)o1 [GW702865] | 0
CN(C1=C(c2ccccc2)C(=O)NC1=O)c1ccccc1 [SB-334860] | 0
Cc1cccc(-c2nc(Nc3ccc4ncsc4c3)c3ccccc3n2)n1 [GW867588] | 0
NS(=O)(=O)CCc1cccc(Nc2nccc(-c3c(-c4cccc(NC(=O)c5c(F)cccc5F)c4)nn4ccccc34)n2)c1 [GSK336735] | 0
CNc1ncnc2[nH]ncc12 [SKF-18355] | 4
Cc1c2ccc(N(C)c3ccnc(Nc4cccc(S(N)(=O)=O)c4)n3)cc2nn1Cc1ccccc1.Cl.Cl [GW787226] | 0

Compound | %Inh [%]
COc1ccc(CNC(=O)NC2CCN(c3ccnc(Nc4ccc(OC)cc4)n3)C2)cc1 (stereo not shown) [GSK1379727] | 0
Cc1nnc(-c2ccc3occ(-c4ccc(C(C)O)cc4)c3c2)o1 (stereo not shown) | 4
Fc1ccc(-c2nn3c(OCC(F)(F)F)cccc3c2-c2ccncc2)cc1 [GW514784] | 0
O=C1Cc2cc(Nc3nc(NCc4cccc(S(=O)(=O)C(F)(F)F)c4)ncc3C(F)(F)F)ccc2N1 | 0
O=C(NCCNc1ccnc(Nc2ccc(F)cc2)n1)c1cc2ccccc2s1 [GSK1379874] | 0
Nc1nccc(-c2c(-c3ccc(F)cc3)ncn2C2CCN(CC(F)(F)F)CC2)n1 [SB-236560] | 0
Nc1nc(-c2ccc3c(N)n[nH]c3c2)cc(N2CCCC2)n1 [GSK2227430] | 0
O=c1cc(N2CCOCC2)nc2n(Cc3cccc(Cl)c3Cl)c(C3CC3)nn12 [GSK2358994] | 0
N#Cc1c(N2CCOCC2)sc(-c2ccn[nH]2)c1-c1ccc(Cl)cc1 | 0
NS(=O)(=O)c1cccc(-c2ccc3nccc(-c4cccc(S(N)(=O)=O)c4)c3c2)c1 [GW867253] | 10
O=c1cc(N2CCOCC2)nc2n(Cc3cccc(F)c3)ccn12 [GSK2297430] | 0
Cc1cccc(-c2nc(-c3ccc(S(C)(=O)=O)cc3)sc2-c2ccncc2)c1 | 0
COCCNC(=O)c1ccc(-c2cc(C(=O)NC3CC3)cc(F)c2C)cc1 [GW868318] | 26
Cc1cn2c(=O)cc(N3CCOCC3)nc2n1Cc1cccc(Cl)c1Cl [GSK2334006] | 26
COc1ccc(COc2cc(-n3cnc4ccccc43)sc2C(N)=O)cc1 [GSK1024304] | 54
CN1c2ccc(NCc3ccc(F)cc3)cc2-c2c(cnn2C)S1(=O)=O | 0
O=C(NOCC1CC1)c1ccc(F)c(F)c1Nc1ccc(I)cc1Cl | 0

These compounds were tested on ALK. Conditions: concentration: 1 μM, replicates: in singlicate; n = 1.

Compound | %Inh [%]
N#Cc1ccc(-c2cc(-c3c[nH]nc3-c3ccccn3)ccn2)cc1 [GW693028] | 25
O=C(Nc1n[nH]c2cc(-c3cccc(F)c3)ccc12)C1CC1 [SB-735464] | 0
COc1cc2c(cc1OC[C@@H](O)CO)ncc1c3ccc(C#N)cc3[nH]c21 | 15
CCCCCc1nc2c(N)ncnc2n1CCCCC [SKF-97255] | 0
Cc1cccc(Cn2ccn3c(=O)cc(N4CCOCC4)nc23)c1 [GSK2297542] | 36
CCn1cnc2c(N)ncnc21 [GW345098] | 0
Cn1ccc2ncnc(Oc3ccc(NC(=O)Nc4ccncc4)c(Cl)c3)c21 | 0
Cn1cc(-c2ccc3c(c2)CCN3C(=O)Cc2ccccc2Cl)c2c(N)ncnc21 [GSK2608885] | 0
Cl.Nc1ncnc2occ(-c3ccc(NC(=O)Nc4cc(C(F)(F)F)ccc4F)cc3)c12 [SB-707548] | 75
Cc1ccc(C(=O)NCC(N)=O)cc1-n1c(C)cc(OCc2ccc(F)cc2F)c(Br)c1=O | 0
NCC(NC(=O)c1cc(-c2cn[nH]c2)c(-c2ccnc3[nH]ccc23)s1)c1ccccc1.O=C(O)C(F)(F)F.O=C(O)C(F)(F)F (stereo not shown) [GSK1325775] | 38
CN(C(=O)c1ccc(-c2cc(-c3c[nH]nc3-c3ccccn3)ccn2)cc1)C1CCOCC1 [GW810083] | 17
Cc1nnc(-c2ccc(C)c(-c3ccc(C(=O)Nc4ccc(NS(C)(=O)=O)cc4)cc3)c2)o1 [GW702865] | 6
CN(C1=C(c2ccccc2)C(=O)NC1=O)c1ccccc1 [SB-334860] | 0
Cc1cccc(-c2nc(Nc3ccc4ncsc4c3)c3ccccc3n2)n1 [GW867588] | 0
NS(=O)(=O)CCc1cccc(Nc2nccc(-c3c(-c4cccc(NC(=O)c5c(F)cccc5F)c4)nn4ccccc34)n2)c1 [GSK336735] | 24
CNc1ncnc2[nH]ncc12 [SKF-18355] | 0
Cc1c2ccc(N(C)c3ccnc(Nc4cccc(S(N)(=O)=O)c4)n3)cc2nn1Cc1ccccc1.Cl.Cl [GW787226] | 0

Compound | %Inh [%]
COc1ccc(CNC(=O)NC2CCN(c3ccnc(Nc4ccc(OC)cc4)n3)C2)cc1 (stereo not shown) [GSK1379727] | 28
Cc1nnc(-c2ccc3occ(-c4ccc(C(C)O)cc4)c3c2)o1 (stereo not shown) | 0
Fc1ccc(-c2nn3c(OCC(F)(F)F)cccc3c2-c2ccncc2)cc1 [GW514784] | 0
O=C1Cc2cc(Nc3nc(NCc4cccc(S(=O)(=O)C(F)(F)F)c4)ncc3C(F)(F)F)ccc2N1 | 0
O=C(NCCNc1ccnc(Nc2ccc(F)cc2)n1)c1cc2ccccc2s1 [GSK1379874] | 5
Nc1nccc(-c2c(-c3ccc(F)cc3)ncn2C2CCN(CC(F)(F)F)CC2)n1 [SB-236560] | 29
Nc1nc(-c2ccc3c(N)n[nH]c3c2)cc(N2CCCC2)n1 [GSK2227430] | 4
O=c1cc(N2CCOCC2)nc2n(Cc3cccc(Cl)c3Cl)c(C3CC3)nn12 [GSK2358994] | 0
N#Cc1c(N2CCOCC2)sc(-c2ccn[nH]2)c1-c1ccc(Cl)cc1 | 0
NS(=O)(=O)c1cccc(-c2ccc3nccc(-c4cccc(S(N)(=O)=O)c4)c3c2)c1 [GW867253] | 0
O=c1cc(N2CCOCC2)nc2n(Cc3cccc(F)c3)ccn12 [GSK2297430] | 8
Cc1cccc(-c2nc(-c3ccc(S(C)(=O)=O)cc3)sc2-c2ccncc2)c1 | 5
COCCNC(=O)c1ccc(-c2cc(C(=O)NC3CC3)cc(F)c2C)cc1 [GW868318] | 51
Cc1cn2c(=O)cc(N3CCOCC3)nc2n1Cc1cccc(Cl)c1Cl [GSK2334006] | 6
COc1ccc(COc2cc(-n3cnc4ccccc43)sc2C(N)=O)cc1 [GSK1024304] | 23
CN1c2ccc(NCc3ccc(F)cc3)cc2-c2c(cnn2C)S1(=O)=O | 13
O=C(NOCC1CC1)c1ccc(F)c(F)c1Nc1ccc(I)cc1Cl | 0
